# Only a selection was taken, and hits are over-represented in it overall.
# AmpC no deterg = blocks E. coli AmpC beta-lactamase in detergent-free assay. actives 0.52% (n = 330,000). Potency, µM (top dose mostly 57.1 µM), for the others: at the top dose activity change, negative = inhibition, usual class: inhibitors. AID 485341. AmpC nitrocefin hydrolysis, absorbance 480 nm, 0.0001% Triton;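 also: potency is read from the fitted curve at half-maximal effect; plate controls were no compound for no effect and no enzyme for full effect; nearly all actives have a fitted effect of over 20% in size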
# Target sequence (P00811 whole entry, looked up): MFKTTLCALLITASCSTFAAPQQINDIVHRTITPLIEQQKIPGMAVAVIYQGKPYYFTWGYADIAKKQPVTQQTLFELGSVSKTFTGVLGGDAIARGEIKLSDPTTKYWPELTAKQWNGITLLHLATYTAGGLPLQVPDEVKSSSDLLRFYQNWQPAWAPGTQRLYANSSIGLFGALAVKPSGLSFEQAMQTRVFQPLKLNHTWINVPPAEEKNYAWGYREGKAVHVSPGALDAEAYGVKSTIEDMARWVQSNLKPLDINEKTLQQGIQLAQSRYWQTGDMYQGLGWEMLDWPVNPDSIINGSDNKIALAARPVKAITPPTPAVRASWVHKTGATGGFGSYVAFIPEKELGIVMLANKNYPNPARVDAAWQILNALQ
#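 20 mM phosphate pH 7.0 + 0.01% (detergent screen) or 0.0001% Triton X-100; 5.3 nM AmpC reagent; cpd preinc 15 min RT; nitrocefin (800 uM stock) to start; A480 q20 s × 4 min; Activity was normalised to no-enzyme and no-compound control wells.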
# SARS PLP yeast = SARS-CoV PLP inhibition in yeast; AID 485353; actives 0.19% (n = 330,000); S. cerevisiae expressing SARS-CoV PLpro, growth rescue; Potency, µM (top dose mostly 32.9 µM), for the others: top-dose activity, positive = growth rescue, most hits filed as activators; calls by dose curve; also: potency is read from the fitted curve at half-maximal effect; 0% is about no effect; nearly all actives have a fitted effect of over 55% in size
# AmpC detergent = AmpC beta-lactamase inhibition with detergent present | P00811 | AmpC hydrolysis of nitrocefin, absorbance 480 nm, 0.01% Triton | actives 0.041% (n = 370,000) | Potency, µM (series often up to 114 µM), inactives show at the top dose activity change, negative = inhibition, hits mostly inhibitors;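 also: potency is read from the fitted curve at half-maximal effect; 0% = no-compound wells and -100% = no-enzyme wells; nearly all actives have a fitted effect of over 25% in size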
#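 AmpC (5.3 nM in the dispensed reagent) in 20 mM phosphate pH 7.0 with 0.01% (detergent screen) or 0.0001% Triton X-100 was preincubated with compounds for 15 min at room temperature. Nitrocefin was then added from an 800 uM solution, and hydrolysis was followed at 480 nm.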
# Shiga inhibitor = Shiga toxin inhibition; AID 2315; inhibition, % at 38.7 µM; Vero cells, Shiga toxin protein synthesis inhibition reporter; actives 9.2% (n = 290,000); in the data active = inhibition mostly above about 28%, no sharp cut-off; inactive = mostly below about 43%; also: 0% is about no effect
# AMA1 RON2 block = disrupts binding of P. falciparum AMA1 to RON2. AlphaScreen AMA1-biotinylated RON2 peptide binding. Potency, µM (top dose mostly 58.2 µM), without a hit: at the top dose activity change, negative = inhibition, most hits filed as inhibitors. actives 0.2% (n = 360,000). AID 720542;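 also: potency is read from the fitted curve at half-maximal effect; 0% = vehicle wells and -100% = peptide control; nearly all actives have a fitted effect of over 45% in size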
#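 AMA1 (3D7) with his tag at 25 nM final met compounds first, then biotinylated RON2 peptide at 25 nM; detection used donor plus acceptor beads, 10 µg/mL apiece, read by AlphaScreen after 30 min at room temperature.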
# CHX counter = counter-screen hit for Shiga toxin inhibitors, cycloheximide. cell reporter, cycloheximide protein synthesis inhibition counterscreen. max response, %. actives 12% (n = 300,000). AID 2314; in the data active = max response mostly above about 13%, no sharp cut-off; inactive = mostly below about 14%; also: read at 38.3 µM for the half of the compounds with a filed dose; 0% is about no effect
# * hit, by the source's call; ? = inconclusive; . = no result shown; + = active, no number. Unless noted, calls follow the shape of the dose curve; as a rule, active = well fitted curve in the direction sought with a large enough effect; inconclusive = small, poorly fitted or top-dose-only effect, or another doubt; inactive = no such curve, though single readings can be large; an effect the other way counts as inactive or inconclusive.
SMILES,AmpC no deterg,SARS PLP yeast,AmpC detergent,Shiga inhibitor,AMA1 RON2 block,CHX counter
COc1cc2c3c(c1)c(C1=NC(=S)NC1=O)c(O)n3C(C)(C)C=C2C,-28.5%,14.1%,?,-12.4,?,21.1*
CCOC(=O)N1CCN(C(=O)CCn2c(=S)[nH]c3ccsc3c2=O)CC1,-9.8%,-1.0%,0.4%,14.1,20.3%,12.9
NCc1ccc(-c2nc3ccccc3o2)cc1,-25.2%,1.6%,?,92.6*,.,59.5*
O=C(COc1ccc(S(=O)(=O)N2CCOCC2)cc1)NCCc1ccccc1,-10.2%,9.2%,?,.,3.8%,.
C=C(CCO)C1=CCN(S(=O)(=O)C(C)(C)C)[C@@H]1CCO,.,.,.,.,-5.3%,.
COc1ccc(CNC(=O)c2ccc(-c3ccc(F)c(F)c3)c3ccoc23)cc1OC,.,.,.,.,-9.7%,.
O=C(NCc1ccccc1Cl)c1cnc2n(c1=O)CCS2,-0.5%,-1.8%,3.5%,30.4,16.9%,-2.5
COc1ccccc1NC(=S)N(CCc1c(C)[nH]c2ccccc12)Cc1cccs1,39.8µM*,-9.6%,?,4.5,-4.9%,-2.6
CCCS(=O)(=O)N1CCCC(C(=O)NCCc2ccc(Cl)cc2)C1 (stereo not given),22.7%,-0.5%,?,-10.0,2.3%,-1.8
COc1ccccc1CN1C[C@@H]2C[C@@H](c3[nH]c4ccc(C)cc4c3C)N3CCC[C@@]23C1=O,160.6%,-0.4%,-3.5%,-10.2,8.7%,7.3
Cc1nc2ccn(Cc3ccco3)c(=O)c2cc1C(=O)NCc1ccc(F)cc1,.,.,17.7%,.,.,.
C/C(=N\Nc1ccc(Cl)c(C(=O)O)c1)c1ccc2c(c1)OCO2,-25.0%,0.6%,1.6%,+,11.3%,88.4*
Clc1ccc(-c2ccnc(-n3cccc3)n2)s1,-16.7%,-0.6%,?,16.0,4.5%,8.4
O=C(NCc1cccnc1)c1cccc(S(=O)(=O)N2CCCC2)c1,-4.4%,2.6%,-5.0%,-18.8,-11.5%,51.5*
COc1cccc(/C=C2\N=C3CCCCCN3C2=O)c1,-5.4%,4.3%,?,106.4*,11.9%,51.8*
COc1ccc(C2=NN(S(C)(=O)=O)C(c3cccs3)C2)cc1OC (stereo not given),22.5%,0.4%,4.1%,65.5*,-4.1%,44.2*
Cn1ncc(Br)c1C(=O)NC1CCCCCCC1,28.1%,2.0%,2.1%,4.4,-7.7%,2.8
O=C1CC2(CCN(C(=O)C(=O)c3c[nH]c4ccccc34)CC2)Oc2ccccc21,17.9%,-13.0%,?,-6.3,0.0%,-2.7
COc1ccc(C(=O)Nc2sc3c(c2C(N)=O)CCCC3)cc1OC,.,.,.,59.9*,.,42.1*
Cc1cc2nc(-c3ccc(SCC(=O)Nc4ccc5c(c4)OCCO5)nc3)[nH]c2cc1C,-22.1%,-8.3%,10.9%,156.8*,1.3%,48.3*
Cc1ccc(/C(N)=N/OC(=O)COc2ccccc2Cl)cc1,-24.3%,-1.5%,?,97.0,39.6%,39.2*
CC(=O)c1cccc(NC(=O)COC(=O)c2n[nH]c3ccccc23)c1,-40.6%,3.2%,1.4%,102.0*,5.8%,19.3*
O=C(CSc1nnc(C2CC2)n1CC1CCCO1)Nc1ccc(Cl)cc1 (stereo not given),13.2%,-2.1%,-2.4%,31.4*,-7.3%,12.9
CCCc1c(C(=O)Nc2ccc(OC)cc2)cnn1-c1ccccc1,10.1%,-1.2%,-0.5%,53.6*,1.0%,21.6*
O=C1N/C(=C/c2ccsc2)C(=O)N1c1ccccc1,-19.8%,-0.5%,-7.3%,47.2*,-1.3%,26.0*
SMILES,AmpC no deterg,SARS PLP yeast,AmpC detergent,Shiga inhibitor,AMA1 RON2 block,CHX counter
Cc1cccc(NC(=O)CCC(=O)N/N=C/c2ccco2)c1,-32.7%,4.7%,-11.0%,-7.5,-0.3%,-2.6
Cc1ccc(S(=O)(=O)ON2C(=O)c3ccccc3C2=O)c(C)c1,-27.2%,-20.1%,79.4µM*,-1.6,-14.3%,0.6
N/C(=N\OC(=O)COc1ccccc1Cl)c1ccc(Cl)cc1,-16.6%,-20.2%,0.3%,+,111.3%,14.7*
Cc1cccc(S(=O)(=O)c2cn(C)c3cc(N4CCN(c5ccc(F)cc5)CC4)c(F)cc3c2=O)c1,.,.,-0.7%,.,.,.
C[C@H]1CN([C@@H](C)CO)S(=O)(=O)c2ccc(-c3ccncc3)cc2O[C@H]1CN(C)C(=O)c1cccc(F)c1,.,.,.,.,-6.8%,.
O=C(N/N=C/c1cnc2ccccc2n1)c1cccc(F)c1,-29.0%,1.9%,-2.0%,+,-2.2%,27.1*
O=c1cc(-c2ccco2)oc2ccc(Cl)cc12,2.6%,-2.1%,0.1%,28.3,-7.2%,0.6
COc1ccc(N=N/C(=C\O)C(=O)c2ccco2)cc1,-16.6%,-6.0%,-12.7%,83.5*,-5.3%,39.6*
O=C(Nc1sc2c(c1C(=O)O)CCCCC2)c1ccccc1,9.5%,-5.4%,-2.2%,104.3*,-22.8%,41.9*
CNC(=O)CSc1nnc(-c2ccc3c(c2)OCO3)n1C,-14.2%,1.0%,1.8%,-7.2,1.9%,8.2
CC(=O)N1CCc2cc(S(=O)(=O)C(C)CC(=O)Nc3ccc(OC(F)(F)F)cc3)ccc21 (stereo not given),40.1%,6.3%,-2.2%,16.0,-11.3%,29.0*
COc1ccc(N2C(=O)NC(=O)C2=O)cc1,-0.8%,2.1%,-5.2%,4.3,0.3%,40.3*
O=C(N/N=C/c1cccc(O)c1)C(=O)N1CCCCCC1,-27.2%,-4.8%,-13.5%,3.8,4.1%,7.8
COc1ccc(-c2nc(CCl)cs2)cc1OC,-13.9%,-1.3%,4.3%,44.9*,-13.5%,29.1*
O=[N+]([O-])c1ccc(-c2cn3ccccc3n2)cc1,.,.,.,.,1.1%,.
C/C(=N\Nc1nc(C(C)(C)C)cs1)c1ccc(O)cc1,-30.9%,9.8%,-9.2%,120.7*,74.9%,52.9*
O=C(N/N=C/c1cccnc1)c1cccc(NC(=O)c2ccc(Cl)cc2)c1,10.2%,3.1%,2.9%,19.5,-18.3%,2.7
O=C(N/N=C/c1cc2c(cc1Br)OCO2)c1ccccn1,-22.2%,-1.2%,-9.6%,54.6*,63.9%,42.8*
Cc1ccc(NC(=O)COc2cccc3ccc(C)nc23)c(Br)c1,-6.3%,11.3%,-2.9%,3.0,-20.5%,-1.6
Clc1nnc(N/N=C/c2ccccc2)c2ccccc12,0.1%,-2.9%,2.9%,65.2,32.1%,47.0*
CCOc1ccc(-c2ccc(SCc3ccccn3)nn2)cc1,0.5%,-2.5%,?,59.4*,-15.8%,40.5*
Nc1n[nH]c(-c2ccccc2[N+](=O)[O-])n1,-7.4%,8.3%,-2.5%,-1.9,30.1%,0.6
CCOc1ccc2oc(C(=O)NCC3CCCO3)c(C)c2c1 (stereo not given),2.3%,-7.0%,-10.4%,88.5*,1.1%,45.7*
CCOC(=O)c1ccc(NC(=O)CNC(=O)C23CC4CC(CC(C4)C2)C3)cc1,-2.3%,-3.0%,-5.4%,-7.5,2.4%,-3.1

# From PubChem
